Assay results: PubChem BioAssay AID1159583 (ICCB-Longwood Screening Facility, Harvard Medical School, 2016)
Values joined by “and” are separate entries in the source; they are usually repeats but may differ in a detail not shown here. Equal values may be shown once. Among all 300,000 compounds or so, about 310 (0.1%) were called active. No stated cut-off is given here; in the data, active means fluorescence inhibition mostly above about 23% (no sharp cut-off); inactive means mostly below about 17%. Shown is part of a subset that was picked to be rich in actives.

Assay: hypoxia reporter signal reduction in M. tuberculosis – fluorescence, absorbance growth readout, primary screen (AID 1159583)
Settings: M. tuberculosis hypoxia-regulated fluorescent reporter, stronger effect = higher value, concentration not given here; growth inhibition: measured here: M. tuberculosis growth (absorbance)

SMILES	fluorescence inhibition	growth inhibition
COc1ccc(C=NN=C(N)c2nonc2N)cc1	10.3% (inactive)	6.79%
COc1ccc(Cl)cc1C(=O)NN=Cc1ccc(N2CCOCC2)cc1	-1.94% (inactive)	6.35%
COc1cc(C=NNC(=O)C(=O)NCc2cccnc2)cc(OC)c1OC	11.1% (inactive)	2.3%
C[C@@]12C(=O)N(Cc3ccco3)CC(=O)N1C1c3cc(Cl)ccc3OCC1C2c1ccccc1 (stereo partly drawn)	-6.06% (inactive)	1.32%
CCN1C(=O)C(CC(=O)Nc2ccccc2)SC1=Nc1ccccn1 (stereo not drawn)	0.176% (inactive)	4.92%
Cc1ccccc1C1=N/C(=C/c2cccnc2)C(=O)O1	-4.88% (inactive)	6.23%
CC(=O)Nc1ccc(S(=O)(=O)NN=Cc2ccc(C)o2)cc1	7% (inactive)	-2.42%
O=[N+]([O-])c1ccccc1NN=Cc1cccc(O)c1O	9.33% (inactive)	0.684%
O=C(O)c1cccc2c1-c1ccccc1C2=NNc1ccccc1	1.02% (inactive)	-10.1%
CCC(C)CCN1C(Nc2ccccc2)=NCC1CC(C)C (stereo not drawn)	2.94% (inactive)	9.85%
Cc1ccc(F)c(C2C3C=CCC[C@@]3(C)C(=O)N2Cc2ccccc2)c1 (stereo partly drawn)	0.237% (inactive)	4.91%
CC(C)c1ccc(NC(=O)NC2CCCCC2)cc1	20.8% (active)	53%
COc1ccc(CNC(=O)C2CC=CC3CCN(C4CC4)C(=O)C32)cc1 (stereo not drawn)	19.3% (inactive)	20.6%
Cc1ccc(C=NN(C)S(=O)(=O)c2ccc(C)cc2)cc1	-1.94% (inactive)	-2.51%
CC(=NNC(=O)c1ccn(C)n1)c1cccc(NC(=O)c2ccncc2)c1	-2.04% (inactive)	6.06%
COc1ccc(C(=O)NN=C(c2ccccc2)c2ccccn2)cc1	-1.57% (inactive)	6.08%
CCCCCC=CC1=CC(=O)CC(c2ccc(Cl)cc2)C1 (stereo not drawn)	-0.281% (inactive)	11.6%
CCOc1ccc(-c2cc(C)[n+](CCN(CC)CC)c(-c3ccc(OCC)cc3)c2)cc1	53.9% (active)	33.9%
Cc1ccccc1CN1C(=O)C(C)SC1=NN=Cc1ccco1 (stereo not drawn)	7.25% (inactive)	1.63%
COc1cc(C=NNC(=S)NCc2ccccc2)ccc1OCC#N	8.67% (inactive)	7.58%
O=C(O)c1cc(C(=O)O)cc(-c2ccc(C=c3sc4nc5ccccc5n4c3=O)o2)c1	9.74% (inactive)	9.98%
CCOC(=O)C1C2COc3ccccc3C2N2C(=O)N(c3cccc(F)c3)C(=O)[C@@]12C (stereo partly drawn)	-2.44% (inactive)	3.57%
CC#CCN1c2ccccc2[C@]23CC(C(=O)OC)N(C(C)=O)C2=NC(C(=O)OC)=C(C(=O)OC)C13 (stereo partly drawn)	21.5% (inactive)	5.39%
Cc1ccccc1CN1C(Cc2ccccc2)COCCS1(=O)=O (stereo not drawn)	6.62% (inactive)	4.01%
CC(=NNC(=O)c1cc2ccccc2cc1O)c1ccc2c(c1)OCO2	-11.6% (inactive)	0.0347%
Cc1cc(C=NNC(N)=S)c(C)n1-c1ccc(Cl)cc1	79.4%	
[O-]C1=N[N+](=Cc2ccc(Cl)cc2)CC1	9.03% (inactive)	2.77%

SMILES	fluorescence inhibition	growth inhibition
COc1cccc(C(=O)NN=C(c2ccccc2)c2ccccn2)c1	5% (inactive)	11%
CCOc1cc(C=NNC(=O)CSc2nnc(C)s2)ccc1OCc1ccccc1Cl	-1.48% (inactive)	-4.08%
Oc1ccc(C=NNC(=S)Nc2cccnc2)c(O)c1O	19% (inactive)	3.53%
C=CCn1c(SCC(=O)NC(=O)Cc2ccccc2)nc2ccccc2c1=O	23.4% (active)	56.9%
Cc1ccc(C=NNC(=O)CSc2nc3ccccc3n2C)s1	13.6% (inactive)	0.932%
O=C1CSC(=S)N1N=Cc1ccc(C(F)(F)F)cc1	17.6% (inactive)	14.7%
O=C1/C(=C\c2cccnc2)CN(Cc2ccccc2)C/C1=C\c1cccnc1	53.7% (active)	35.7%
CC(CC(=O)Nc1ccc(Cl)cc1Cl)=NNC(=O)C(=O)N1CCCC1	11% (inactive)	5.91%
CC1CN=C(Nc2ccccc2)N1CCCC1CCCCC1 (stereo not drawn)	7.1% (inactive)	4.93%
O=C1NC(Cc2ccccc2)C(=O)N2C1C[C@]1(Br)c3ccccc3N(S(=O)(=O)c3ccccc3)C21 (stereo partly drawn)	4.31% (inactive) and 12.8% (inactive)	6.26% and 10.9%
CN(C)c1ccc(C=NNC(=O)c2nonc2N)cc1[N+](=O)[O-]	2.61% (inactive)	-5.42%
Cc1ccsc1/C=C1\SC(N2CCOCC2)=NC1=O	59.8% (active)	35.7%
COc1ccc(C2CC(=O)C=C(c3ccc(Cl)cc3C)C2)cc1 (stereo not drawn)	14.8% (inactive)	2.62%
Nc1nonc1C(=O)NN=Cc1ccc([N+](=O)[O-])o1	52.4% (active)	31.3%
Cc1cc(C(=O)NN=Cc2ccc(-c3ccc([N+](=O)[O-])cc3C)o2)n[nH]1	5.18% (inactive)	1.96%
Cc1cccc(C=NNC(=O)CN2CCCCCCC2)c1	2.65% (inactive)	8.69%
COC(=O)c1ccc(C=NNC(=O)c2ccc3nc[nH]c3c2)cc1	3.23% (inactive)	-1.77%
Cc1cc(C)cc(NC(=O)NC2CCCCCCC2)c1	95.8%	
C=C1CCN(C(C)C(=O)NCc2ccc(OC)cc2)S(=O)(=O)c2ccccc21 (stereo not drawn)	19.8% (inactive)	12.8%
CC(=NNc1nc(C)cc(-c2ccccc2)n1)c1ccc(C)o1	5.64% (inactive)	13.1%
CC(=NNC(=S)NC1CCCCC1)c1ccc(OC(F)F)cc1OC(F)F	2.47% (inactive)	1.1%
CCOC(=O)C1=C(C)CC(=NNC(=O)c2ccccc2O)CC1	19.7% (inactive)	25.6%
CCN(CC)S(=O)(=O)c1ccc(NN=Cc2ccc(OC)c(OC)c2OC)nc1	6.7% (inactive)	6.24%
O=C(CC(=O)NC1CCCCC1)NN=Cc1ccccc1Cl	2.92% (inactive)	1.5%
COc1ccc2ccccc2c1C=NNC(=O)c1cccc(Br)c1	6.25% (inactive)	6.52%
CSc1ccc(C=NNC(=O)CNc2ccc3ccccc3c2)cc1	3.37% (inactive)	-2.84%
CCC(=NNC(=O)CSCc1ccccc1Br)c1ccc2c(c1)OCCO2	0.753% (inactive)	1.89%

SMILES	fluorescence inhibition	growth inhibition
O=C(NN=Cc1ccccc1)C(O)c1ccccc1 (stereo not drawn)	-2.65% (inactive)	-6.95%
Oc1cccc(C=NNc2ncnc3c2ncn3Cc2ccccc2)c1	12.7% (inactive)	4.03%
CCOc1ccc(-c2nnc3ccc(SC)nn23)cc1	4.55% (inactive)	1.4%
C=CCNC(=S)NN=Cc1ccc(-c2cc(Cl)ccc2Cl)o1	6.01% (inactive)	7.37%
CCN(CC)c1ccc(C=NNS(=O)(=O)c2cccc([N+](=O)[O-])c2)cc1	-5.38% (inactive)	0.14%
CC(=NNC(=O)c1ccc(CSc2nncn2C)cc1)c1ccc(Cl)cc1	-0.114% (inactive)	4.72%
CCOC(=O)C1=C(N)n2c(sc(=Cc3ccncc3)c2=O)=C(C(=O)OCC)C1c1ccncc1 (stereo not drawn)	-2.3% (inactive)	-3.45%
COc1ccc(C=NNC(=O)c2ccccc2OC)cc1COc1ccccc1[N+](=O)[O-]	1.62% (inactive)	-1.45%
CSc1nsc(NN=Cc2ccccc2)c1C#N	1.35% (inactive)	9.85%
CCOC(=O)C1C2COc3cc(OC)ccc3C2N2C(=O)N(c3ccc(Cl)cc3)C(=O)[C@]12C (stereo partly drawn)	-4.96% (inactive) and 1.79% (inactive)	2.67% and 0.308%
COc1cccc(CNC(=O)COC(=O)CN2C(=O)NC3(CCCCC3C)C2=O)c1 (stereo not drawn)	-6.03% (inactive)	2.37%
Cc1cc(C(=O)NN=Cc2ccc3ccccc3c2)n[nH]1	7.06% (inactive)	-3.88%
C/C(C=NNC(=O)Cc1cccs1)=C\c1ccco1	8.51% (inactive)	5.57%
COc1ccc(N(CC(=O)NN=C(C)c2cccs2)S(=O)(=O)c2ccccc2)cc1Cl	-6% (inactive)	-2.78%
CC(C)C(=NNC(=O)Nc1ccccc1)c1ccccc1	3.82% (inactive)	6.86%
COC(=O)CSc1nc2ccccc2c(=O)n1Cc1ccccc1	5.85% (inactive)	20.4%
CC(=NNC(=O)c1c(C)nc2ccccn12)c1ccc(C(C)(C)C)cc1	-2.47% (inactive)	18.1%
O=C(NN=Cc1cccc([N+](=O)[O-])c1)c1ccc(CN2CCOCC2)cc1	4.86% (inactive)	16.6%
CCN1CC2C3C(=O)N(Cc4ccccc4)C(=O)C3[C@](CC)(C1=O)N2C(=O)c1ccc(Br)cc1 (stereo partly drawn)	6.17% (inactive)	7.16%
OCC1OC(O)C(O)C1O (stereo not drawn)	1.54% (inactive)	-8.94%
CCOc1cccc(C=NN2C(C)CCCC2C)c1O (stereo not drawn)	-2.33% (inactive)	-0.595%
CC(=NNC(=O)c1cc(-c2ccc(Cl)s2)[nH]n1)c1ccco1	0.382% (inactive)	4.98%
COCc1c(Br)c(C)nc(OCC(=O)NN=Cc2ccc(C)o2)c1C#N	18.1% (inactive)	8.53%
Cc1cc(C)nc(N=C(N)C2=C(O)CC(C)(C)CC2=O)n1	8.68% (inactive)	10.4%
CC(C)c1ccc(C=NNC(=O)c2cc(-c3cccc([N+](=O)[O-])c3)n[nH]2)cc1	16.3% (inactive)	1.5%
COc1ccc(C2C=CCN(S(C)(=O)=O)C(C)C(=O)N2Cc2ccc(F)cc2)cc1 (stereo not drawn)	18% (inactive)	13.9%
